Reference: ChEMBL document CHEMBL4513216, “Probing the Open Global Health Chemical Diversity Library for Multistage-Active Starting Points for Next-Generation Antimalarials” (ACS Infect Dis, 2020)
The whole screen tested about 65,000 compounds, of which about 2,100 (3.2%) showed an effect of 50% or more. The median lay at about -52%. This is one part of a sample in which strong results are shown more often than they occur.

Tested on: Plasmodium falciparum
Assay: Screen against P. falciparum Asexual Blood Stage (ABS), at 5uM
Assay type: functional, Dd2
Conditions: tested at 5 uM

Row | SMILES | INHIBITION [%]
1 | Oc1ccc(Cl)cc1CNCc1ccccc1C(F)(F)F | 64.5
2 | Cc1cnc(C(=O)N(CCN(C)C)Cc2ccc(Cl)cc2)cn1 | -35.7
3 | COc1cc(CNc2cnn(C)c2)cc2c1OCCO2 | -181
4 | CCN(CC)c1ccc2ccc(C(=O)N3CCCCO3)cn12 | 44.7
5 | COC(=O)c1ccc(CN(C)C(=O)c2cnsn2)cc1 | -39.8
6 | COCC1CN(S(=O)(=O)C2CC2)Cc2ncn(CC3CC3)c21 (stereo unspecified) | -17.1
7 | CN(Cc1ccccc1)CC(O)Cn1cnc2ccccc2c1=O (stereo unspecified) | -2.56
8 | O=C(c1ccncc1)N1CCOC2(CCCN(c3nncs3)C2)C1 (stereo unspecified) | -74.2
9 | CC(C)(CNc1c(C#N)cnc2ccc(Cl)cc12)C(N)=O | 11.4
10 | N#CCCCS(=O)(=O)NC1(c2cccc(Br)c2)CC1 | -148
11 | CN(C)c1nc(NCCc2ccccn2)ncc1F | -447
12 | CN(CC1CCCO1)c1nc(-c2cccnc2)nc2c1CCNCC2 (stereo unspecified) | -40
13 | COCCC(=O)N1CCC2(COCc3cnc(N(C)C)nc32)C1 (stereo unspecified) | -29
14 | FC(F)(F)CCc1ccnc(NC2CCC(n3cnnc3)CC2)n1 (stereo unspecified) | -54.2
15 | CC(C)n1ccnc1CN1CCCN(C(=O)c2cc(Cl)c[nH]2)CC1 | 39
16 | Cc1ccsc1CN(CCN(C)C)C(=O)c1ccc(C#N)nc1 | 46.5
17 | Cn1ccnc1-c1nccn1-c1cccc(CN2CCCC2)c1 | -2.05
18 | Cc1ccc(F)c(S(=O)(=O)N2CCCC2c2ccncc2)c1 (stereo unspecified) | -73.9
19 | COCCCC1CCCCN1S(=O)(=O)c1cccc(C#N)c1 (stereo unspecified) | -16.1
20 | COc1ccc(C2(C(=O)NC3CCc4nccn4C3)CCCC2)cc1 (stereo unspecified) | 47.5
21 | CCc1cc(NCCc2cccnc2)n2nc(C)c(C)c2n1 | -108.7
22 | CN1CCN(Cc2ccccc2CNC(=O)c2cc(Cl)ccc2F)CC1 | 66.5

Row | SMILES | INHIBITION [%]
23 | c1cnc(N2CCC3(CC2)CC(NCC2CC2)c2ccccc23)nc1 (stereo unspecified) | 54.2
24 | CCN(CC)c1nc2ccsc2c(=O)n1CCC(=O)NCc1ccco1 | -83
25 | CNS(=O)(=O)CCCN1CCCC1c1noc(C)n1 (stereo unspecified) | -104
26 | CN1CCN(C[C@@H]2CN(C(=O)c3ccccc3C#N)C[C@@H]2CO)CC1 | -106
27 | CC(C)COc1cncc(N2CCCN(c3ncccn3)CC2)n1 | -186
28 | Cc1ccsc1-c1cccc(-c2ccn(CC3CCNC3)n2)c1 (stereo unspecified) | 61.7
29 | Cc1ccc(CN(C)CC2(O)CCCN(C)C2)o1 (stereo unspecified) | 54.2
30 | Cc1nc(N2CCCC2)nc2c1CN(C(C)C)CC2 | -36.3
31 | O=C(CCc1nnc2ccccn2c1=O)NCc1ccc2c(c1)OCO2 | -108
32 | COc1cccc(CN2C[C@@H]3COC[C@]3(COc3cccnc3)C2)c1 | 16.9
33 | COc1ccc(C(NCc2ccc(C#N)cc2)C2CC2)cc1 (stereo unspecified) | 60.9
34 | Cc1ccccc1CN(C)CC(O)COCc1ccccc1Cl (stereo unspecified) | 68.9
35 | O=C(CCCc1cccs1)N1CCC(N2CCNC2=O)CC1 | -185
36 | COCC1Cn2nnc(-c3cnn(C)c3)c2CN1Cc1ccco1 (stereo unspecified) | -88.9
37 | O=S(=O)(NCCCN1CCCC1)c1cc(F)cc(F)c1 | 67.4
38 | COc1ccc(Cl)cc1NCc1cc(C)on1 | -142
39 | COc1ccccc1C1(CNCc2cccc(C#N)c2)CCOCC1 | 66.9
40 | O=S(=O)(NCCCn1cncn1)c1ccc2c(c1)CCCC2 | -159
41 | CC(NCCCN1CCCC1=O)c1ccc(F)cc1N(C)C (stereo unspecified) | -24.45
42 | COc1ccc(CN2CCCC3(CCN(c4ccsc4)C3=O)C2)cc1 (stereo unspecified) | 62.3
43 | CN1CCC2(COCCN(Cc3ccc4c(c3)OCO4)C2)C1 (stereo unspecified) | -102
44 | Cc1cc(CN2CCc3c(CNc4ncccn4)cncc3C2)oc1C | 0.619

Row | SMILES | INHIBITION [%]
45 | O=C(Nc1nccs1)NC1CCN(Cc2ccccc2)CC1 | 28.3
46 | CCCc1cnc(C)nc1N1CCC(Cn2cc(CO)nn2)CC1 | -65.7
47 | CN(C)CCN1CCO[C@H]2CN(Cc3cnn(C)c3)C[C@H]21 | -88.4
48 | CC(C)N1CC[C@H]2[C@H](C[C@@H](Cn3cccn3)N2c2nccs2)C1 | 66.3
49 | CN1CCN(C[C@H]2CC[C@@H](Cc3ccc(CN4CCCC4)cc3)O2)CC1 | 36.4
50 | O=C(NCc1cc[nH]n1)NCC(O)c1ccc(F)cc1 (stereo unspecified) | 3.65
51 | CS(=O)(=O)N1CCC(c2ccncn2)CC1 | -94.7
52 | O=C(CCc1ccsc1)N1CCCC(n2cncn2)C1 (stereo unspecified) | -152
53 | COCc1ncc(CN2CC[C@@H](NC(=O)c3cccnc3)[C@H](O)C2)cn1 | -35.5
54 | Cc1csc2c(N3CCC(NCCCc4cnn(C)c4)CC3)ncnc12 | -10.6
55 | CNC(=O)c1cn2cc(-c3ccc(F)cc3)n(CC=C(C)C)c(=O)c2n1 | 39.1
56 | COc1cc(CN2CCCC2)ccc1Oc1ccc2c(c1)CC(CN)O2 (stereo unspecified) | 59.8
57 | Cc1cc(C)n(CC(C)NCCN2CCc3ccccc32)n1 (stereo unspecified) | 54.7
58 | Cc1cc(Br)ccc1C(=O)NCCN1CCCCCC1 | 30.2
59 | CCC(CN1CCOCC1)n1cncc1-c1ccc2c(c1)CCCN2C (stereo unspecified) | 31.4
60 | O=C(NCc1ccccn1)[C@@]12CCO[C@@H]1CCN(Cc1ccccn1)C2 | -75.4
61 | N#Cc1cccnc1N1CCC(Nc2ccccc2)C1 (stereo unspecified) | -76.7
62 | COCCN1CCCC1c1cccc2c1OCCO2 (stereo unspecified) | -0.537
63 | Cc1noc(C)c1CN1CCC2(COCc3cnc(N(C)C)nc32)C1 (stereo unspecified) | 26.7
64 | CS(=O)(=O)NC[C@]12COC[C@H]1CN(CCc1ccccc1)C2 | -29.9
65 | Cc1nc(Nc2nccs2)cc(C2CN(C(C)C)C2)n1 | 59.7
66 | CNS(=O)(=O)CCCN1CCCCCC1c1ccc(C)o1 (stereo unspecified) | 10.3
